# Experimental data reported in PubChem BioAssay (Tox21).
# Results filed as inconclusive are left out. A call without a number means that no potency is given here. Calls of active or inactive are those of the source. Unless noted, the call rests on the fitted dose curve; in most records, active means well fitted inhibition curve with a large enough effect in the repeat runs (not every such curve was filed as active); inconclusive means weak or mixed curves; inactive means flat fitted curve, though single readings scatter.
# Test system: not listed separately
# Test: qHTS assay to identify small molecule agonists of the TGF-beta/Smad signaling pathway (AID 1346859; active means well fitted activation curve with a large enough effect in the signal ratio in the repeat runs, not every such curve was filed as active; the % refers to the signal ratio)
# Conditions: SBE-bla HEK293T, TGF-beta/Smad beta-lactamase reporter, 5 h; series mostly up to 76.8 µM; activation: at the top concentration
# Method in brief: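 Smad-responsive beta-lactamase reporter cells (HEK 293T) received compounds from DMSO stocks after overnight attachment, were incubated 5 hr, then treated 2 hr with FRET substrate before dual-emission fluorescence measurement (405 nm excitation).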
SMILES,Potency,activation
O=C1CCCCCCCCCCC1,inactive,
CN1Cc2c(N)cccc2C(c2ccccc2)C1 (stereo not given),inactive,
COCN(COC)c1nc(N(COC)COC)nc(N(COC)COC)n1,inactive,
CC/C(C)=N/O,inactive,
CC(=O)OCCC(C)C,inactive,
C=C1C[C@]23C[C@@]1(O)CC[C@H]2[C@@]12C=C[C@H](O)[C@@](C)(C(=O)O1)[C@H]2[C@@H]3C(=O)O,inactive,
COc1ccc2cc3[n+](cc2c1OC)CCc1cc2c(cc1-3)OCO2,,-6.69% [at 35.3 µM] (inactive)
CC1=CC(=O)CC(C)(C)C1,inactive,
CC(O)CNCC(C)O (stereo not given),inactive,
CCCCCCC(=O)O,inactive,
Cc1ccncc1,inactive,
CN1CCCC1=O,inactive,
O=C1O[C@H]([C@H](O)CO)C(O)=C1O,inactive,
CC/C=C(\C(=O)N[C@@H]1C(=O)N2C(C(=O)OCOC(=O)C(C)(C)C)=C(COC(N)=O)CS[C@H]12)c1csc(N)n1,inactive,
CCOC(=O)CC(=O)OCC,inactive,
COc1cc(NC(=O)CC(C)=O)c(OC)cc1Cl,,-11.7% (inactive)
O=[N+]([O-])c1cc(C(F)(F)F)ccc1Cl,inactive,
NCCNCCNCCN,inactive,
CCCCC(CC)COC(=O)c1ccc(C(=O)OCC(CC)CCCC)cc1 (stereo not given),inactive,

SMILES,Potency,activation
CC1(C)[C@@H](O[C@H]2O[C@H](C(=O)O)[C@@H](O)[C@H](O)[C@H]2O[C@@H]2O[C@H](C(=O)O)[C@@H](O)[C@H](O)[C@H]2O)CC[C@]2(C)[C@H]3C(=O)C=C4[C@@H]5C[C@@](C)(C(=O)O)CC[C@]5(C)CC[C@@]4(C)[C@]3(C)CC[C@@H]12,inactive,
C=C(CC(=O)O)C(=O)O,inactive,
NC(N)=S,inactive,
Brc1ccc(Oc2ccc(Br)cc2)cc1,inactive,
OCCOCCOCCOCCOCCO,inactive,
C=CC(C)(C)C,inactive,
Cc1ccc(C)c(S(=O)(=O)O)c1,inactive,
CC(=O)Nc1ccc(CC(=O)O)cc1,inactive,
NC1CCCCC1N (stereo not given),inactive,
Cc1nnc(NS(=O)(=O)c2ccc(N)cc2)s1,inactive,
CCCCCCCCCCCCCC(=O)O,inactive,
Clc1cccc(Cl)c1NC1=NCCN1,inactive,
O=Cc1ccc(CO)o1,inactive,
CC(C)(CO)CO,inactive,
O=c1n(CCCN2CCN(c3cccc(Cl)c3)CC2)nc2ccccn12,inactive,
COc1ccccc1[N+](=O)[O-],inactive,
CCCCC(=O)O,inactive,
N#CCC(=O)O,inactive,
Cc1ncc(CO)c(CO)c1O,inactive,

# Molecular target: Thyrotropin-releasing hormone receptor (Homo sapiens) (UniProt P34981)
# Sequence (P34981 whole entry, looked up): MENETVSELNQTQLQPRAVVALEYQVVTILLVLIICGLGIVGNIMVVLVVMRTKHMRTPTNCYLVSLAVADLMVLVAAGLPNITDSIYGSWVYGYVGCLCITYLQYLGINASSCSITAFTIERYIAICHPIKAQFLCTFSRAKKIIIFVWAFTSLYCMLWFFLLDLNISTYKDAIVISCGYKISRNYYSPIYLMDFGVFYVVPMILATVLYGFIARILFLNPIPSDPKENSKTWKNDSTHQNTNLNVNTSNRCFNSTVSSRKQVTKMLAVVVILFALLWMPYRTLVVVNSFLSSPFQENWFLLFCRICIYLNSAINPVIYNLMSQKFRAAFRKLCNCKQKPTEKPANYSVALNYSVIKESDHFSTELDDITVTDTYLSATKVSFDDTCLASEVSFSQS
# Test: qHTS assay to identify small molecule antagonists of the thyrotropin-releasing hormone receptor (TRHR) signaling pathway (AID 1346877)
# Conditions: TRHR-HEK293, TRH-induced calcium fluorescence, antagonist mode; series mostly up to 51.3 µM; activity, negative = inhibition: at the top concentration
# Method in brief: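 TRHR-expressing HEK293 cells were seeded, cultured 18 h at 37 °C, then loaded with calcium dye for 2 h. Compounds were pre-incubated 5 min at room temperature before 1 nM TRH (final) was added, and kinetic fluorescence was recorded for 3 min.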
row,SMILES,Potency
1,COCN(COC)c1nc(N(COC)COC)nc(N(COC)COC)n1,inactive
2,CC/C(C)=N/O,inactive
3,CC(=O)OCCC(C)C,inactive
4,COc1ccc2cc3[n+](cc2c1OC)CCc1cc2c(cc1-3)OCO2,inactive
5,CC1=CC(=O)CC(C)(C)C1,inactive
6,Cc1ccncc1,inactive
7,CN1CCCC1=O,inactive
8,CC/C=C(\C(=O)N[C@@H]1C(=O)N2C(C(=O)OCOC(=O)C(C)(C)C)=C(COC(N)=O)CS[C@H]12)c1csc(N)n1,inactive
9,CCOC(=O)CC(=O)OCC,inactive
10,COc1cc(NC(=O)CC(C)=O)c(OC)cc1Cl,inactive
11,O=[N+]([O-])c1cc(C(F)(F)F)ccc1Cl,inactive
12,NCCNCCNCCN,inactive
13,CCCCC(CC)COC(=O)c1ccc(C(=O)OCC(CC)CCCC)cc1 (stereo not given),inactive
14,C=C(CC(=O)O)C(=O)O,inactive
15,NC(N)=S,inactive
16,Brc1ccc(Oc2ccc(Br)cc2)cc1,inactive
17,OCCOCCOCCOCCOCCO,inactive
18,Cc1ccc(C)c(S(=O)(=O)O)c1,inactive
19,CC(=O)Nc1ccc(CC(=O)O)cc1,inactive
20,CCCCCCCCCCCCCC(=O)O,inactive
21,O=Cc1ccc(CO)o1,inactive
22,CC(C)(CO)CO,inactive
23,COc1ccccc1[N+](=O)[O-],inactive
24,CCCCC(=O)O,inactive
25,N#CCC(=O)O,inactive
26,Cc1ncc(CO)c(CO)c1O,inactive

# Molecular target: Thyrotropin-releasing hormone receptor (Homo sapiens) (UniProt P34981)
# Test: qHTS assay to identify small molecule agonists of the thyrotropin-releasing hormone receptor (TRHR) signaling pathway (AID 1346891; calls by dose curve)
# Conditions: TRHR-HEK293 calcium fluorescence, agonist mode; series mostly up to 57.6 µM; activation: at the top concentration
# Method in brief: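 Agonist-mode calcium mobilisation screen: TRHR-transfected HEK293 cells cultured overnight (18 h), dye-loaded for 2 h at 37 °C, exposed to compounds, and monitored by fluorescence for 3 min.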
row,SMILES,outcome
1,COCN(COC)c1nc(N(COC)COC)nc(N(COC)COC)n1,inactive
2,CC/C(C)=N/O,inactive
3,CC(=O)OCCC(C)C,inactive
4,COc1ccc2cc3[n+](cc2c1OC)CCc1cc2c(cc1-3)OCO2,inactive
5,CC1=CC(=O)CC(C)(C)C1,inactive
6,Cc1ccncc1,inactive
7,CN1CCCC1=O,inactive
8,CC/C=C(\C(=O)N[C@@H]1C(=O)N2C(C(=O)OCOC(=O)C(C)(C)C)=C(COC(N)=O)CS[C@H]12)c1csc(N)n1,inactive
9,CCOC(=O)CC(=O)OCC,inactive
10,COc1cc(NC(=O)CC(C)=O)c(OC)cc1Cl,inactive
11,O=[N+]([O-])c1cc(C(F)(F)F)ccc1Cl,inactive
12,NCCNCCNCCN,inactive
13,CCCCC(CC)COC(=O)c1ccc(C(=O)OCC(CC)CCCC)cc1 (stereo not given),inactive
14,C=C(CC(=O)O)C(=O)O,inactive
15,NC(N)=S,inactive
16,Brc1ccc(Oc2ccc(Br)cc2)cc1,inactive
17,OCCOCCOCCOCCOCCO,inactive
18,Cc1ccc(C)c(S(=O)(=O)O)c1,inactive
19,CC(=O)Nc1ccc(CC(=O)O)cc1,inactive
20,CCCCCCCCCCCCCC(=O)O,inactive
21,O=Cc1ccc(CO)o1,inactive
22,CC(C)(CO)CO,inactive
23,COc1ccccc1[N+](=O)[O-],inactive
24,CCCCC(=O)O,inactive
25,N#CCC(=O)O,inactive
26,Cc1ncc(CO)c(CO)c1O,inactive
